# The supplement of paper PMC10849652
# Of roughly 8,800 targets only a part is listed; those with a hit were picked by preference. About 0.5% of all pairs of compound and target were hits. A number with no mark means an inactive call.
# Columns and labels:
# Assay in all cases: log2 fold change, soluble protein after heating vs DMSO (PISA); higher = thermal stabilisation; K562 lysate, 10 uM; active = over 0.2 and 3.5 SD of the protein, either way, in both replicates (recomputed)
# ibrutinib = compound: C=CC(=O)N1CCC[C@@H](n2nc(-c3ccc(Oc4ccccc4)cc3)c3c(N)ncnc32)C1 [ibrutinib]
# Outline: (§1)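 Following dounce homogenisation of K562 pellets in PBS pH 7.4 with 1 mM MgCl2, crude extract at 1 mg/mL protein was incubated for 30 min with 10 μM compound. Aliquots were then heated for 3 min over 48°C-58°C and pooled, NP-40 was added to 0.5% at 4°C, and soluble protein was recovered as the supernatant at 21,000xg for 90 min. Channel-sum-equalised TMTpro 16plex LC-MS/MS quantified this protein. Each value, from duplicates, is a log-two fold change in thermal stability relative to solvent controls.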
# [1] = compound: CC(=O)c1cnc2ccc(-c3cc(Cl)c(O)c(Cl)c3)nc2c1N[C@H]1CC[C@H](CN(C)C)CC1
# Outline: as §1
# ralimetinib = compound: CC(C)(C)Cn1c(N)nc2ccc(-c3[nH]c(C(C)(C)C)nc3-c3ccc(F)cc3)nc21 [ralimetinib]
# Outline: as §1
# [2] = compound: CC(C)(O)CC(=O)NCCn1ccc2ncnc(Nc3ccc(Oc4cccc(C(F)(F)F)c4)c(Cl)c3)c21
# Outline: as §1
# [3] = compound: CC(C)C1=C2N=C(C=C(N2N=C1)NCC3=CC=CC=C3)NCCCCCCN
# Outline: as §1
# [4] = compound: CC1=C(C(CC(=O)N1)C2=CC=C(C=C2)C(F)(F)F)C(=O)NC3=C(C=C4C(=C3)C=NN4)F
# Outline: as §1
# [5] = compound: CC1=C(C2=C(C=C1)C(=O)C3=CC=CC=C3N2CCCN)C
# Outline: as §1
# [6] = compound: CC1=C(C=C(C=C1)NC(=O)C2=CC(=CC=C2)C(C)(C)C#N)NC3=CC4=C(C=C3)N=CN(C4=O)C
# Outline: as §1
# [7] = compound: CC1=C(C=C(C=C1)NC(=O)C2=CC(=CC=C2)N(C)C)NC(=O)C3=CC=C(C=C3)O
# Outline: as §1
# [8] = compound: CC1=CC=C(C=C1)SC2=C3C=C(SC3=CN=C2)C(=O)N
# Outline: as §1
# UniProt Q8N9F7, sequence (Q8N9F7 whole entry, looked up): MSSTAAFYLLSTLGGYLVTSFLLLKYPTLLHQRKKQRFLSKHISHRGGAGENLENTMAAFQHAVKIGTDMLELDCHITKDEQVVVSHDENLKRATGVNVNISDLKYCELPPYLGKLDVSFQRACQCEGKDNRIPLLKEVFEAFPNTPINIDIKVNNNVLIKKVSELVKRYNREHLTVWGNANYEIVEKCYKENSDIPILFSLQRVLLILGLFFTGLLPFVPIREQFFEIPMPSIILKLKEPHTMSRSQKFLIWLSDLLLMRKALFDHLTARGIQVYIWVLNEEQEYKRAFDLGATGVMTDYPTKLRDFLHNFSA
# UniProt Q9BQI3, sequence (Q9BQI3 whole entry, looked up): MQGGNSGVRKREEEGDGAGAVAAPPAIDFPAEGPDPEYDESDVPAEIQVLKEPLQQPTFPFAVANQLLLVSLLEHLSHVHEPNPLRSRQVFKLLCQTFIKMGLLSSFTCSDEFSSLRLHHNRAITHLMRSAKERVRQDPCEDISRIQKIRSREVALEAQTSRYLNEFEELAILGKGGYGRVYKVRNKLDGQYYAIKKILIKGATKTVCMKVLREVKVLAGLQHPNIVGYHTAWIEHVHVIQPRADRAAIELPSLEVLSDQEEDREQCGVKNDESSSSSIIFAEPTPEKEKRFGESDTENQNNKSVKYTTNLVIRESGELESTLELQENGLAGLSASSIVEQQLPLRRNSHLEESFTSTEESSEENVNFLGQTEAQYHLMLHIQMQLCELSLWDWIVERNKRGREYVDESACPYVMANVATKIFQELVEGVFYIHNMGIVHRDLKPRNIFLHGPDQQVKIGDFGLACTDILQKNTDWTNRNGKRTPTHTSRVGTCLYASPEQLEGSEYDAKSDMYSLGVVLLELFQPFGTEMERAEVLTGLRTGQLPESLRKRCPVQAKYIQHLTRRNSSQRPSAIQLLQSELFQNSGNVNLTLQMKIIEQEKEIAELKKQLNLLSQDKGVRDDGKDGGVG
# UniProt Q9HCG7, sequence (Q9HCG7 whole entry, looked up): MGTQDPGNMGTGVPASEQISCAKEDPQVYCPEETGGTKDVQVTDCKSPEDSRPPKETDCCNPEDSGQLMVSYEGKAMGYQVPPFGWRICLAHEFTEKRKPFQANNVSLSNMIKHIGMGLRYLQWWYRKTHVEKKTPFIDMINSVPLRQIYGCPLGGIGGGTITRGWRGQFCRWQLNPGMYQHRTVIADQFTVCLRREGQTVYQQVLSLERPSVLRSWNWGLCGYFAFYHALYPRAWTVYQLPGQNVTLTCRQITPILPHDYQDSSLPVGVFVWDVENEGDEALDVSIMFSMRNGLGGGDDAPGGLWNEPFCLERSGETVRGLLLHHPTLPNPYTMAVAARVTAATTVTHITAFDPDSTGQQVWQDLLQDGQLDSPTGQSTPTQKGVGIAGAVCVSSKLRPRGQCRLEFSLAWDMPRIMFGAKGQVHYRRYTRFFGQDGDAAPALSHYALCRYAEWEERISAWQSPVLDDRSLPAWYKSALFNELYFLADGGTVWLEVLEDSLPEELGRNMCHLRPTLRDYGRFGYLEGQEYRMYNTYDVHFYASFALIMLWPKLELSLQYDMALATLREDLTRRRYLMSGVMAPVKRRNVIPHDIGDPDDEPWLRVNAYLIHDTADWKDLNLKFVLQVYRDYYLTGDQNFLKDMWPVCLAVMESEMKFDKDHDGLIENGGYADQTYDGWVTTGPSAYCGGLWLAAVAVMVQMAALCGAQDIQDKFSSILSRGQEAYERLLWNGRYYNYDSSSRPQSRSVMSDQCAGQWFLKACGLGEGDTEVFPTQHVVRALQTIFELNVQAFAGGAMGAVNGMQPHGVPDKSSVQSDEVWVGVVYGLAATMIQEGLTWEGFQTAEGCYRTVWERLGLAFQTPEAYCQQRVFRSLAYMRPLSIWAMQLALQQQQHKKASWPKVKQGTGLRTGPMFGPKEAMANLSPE
# UniProt Q8TF64, sequence (Q8TF64 whole entry, looked up): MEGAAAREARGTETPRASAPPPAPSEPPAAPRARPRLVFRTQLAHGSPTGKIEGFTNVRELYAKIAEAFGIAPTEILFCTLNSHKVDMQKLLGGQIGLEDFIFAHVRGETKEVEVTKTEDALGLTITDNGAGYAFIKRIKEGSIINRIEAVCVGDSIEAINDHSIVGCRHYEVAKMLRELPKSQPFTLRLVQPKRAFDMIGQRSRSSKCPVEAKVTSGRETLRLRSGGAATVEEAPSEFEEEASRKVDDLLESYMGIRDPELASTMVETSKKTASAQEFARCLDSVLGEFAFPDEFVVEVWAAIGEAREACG
# UniProt Q9UJ14, sequence (Q9UJ14 whole entry, looked up): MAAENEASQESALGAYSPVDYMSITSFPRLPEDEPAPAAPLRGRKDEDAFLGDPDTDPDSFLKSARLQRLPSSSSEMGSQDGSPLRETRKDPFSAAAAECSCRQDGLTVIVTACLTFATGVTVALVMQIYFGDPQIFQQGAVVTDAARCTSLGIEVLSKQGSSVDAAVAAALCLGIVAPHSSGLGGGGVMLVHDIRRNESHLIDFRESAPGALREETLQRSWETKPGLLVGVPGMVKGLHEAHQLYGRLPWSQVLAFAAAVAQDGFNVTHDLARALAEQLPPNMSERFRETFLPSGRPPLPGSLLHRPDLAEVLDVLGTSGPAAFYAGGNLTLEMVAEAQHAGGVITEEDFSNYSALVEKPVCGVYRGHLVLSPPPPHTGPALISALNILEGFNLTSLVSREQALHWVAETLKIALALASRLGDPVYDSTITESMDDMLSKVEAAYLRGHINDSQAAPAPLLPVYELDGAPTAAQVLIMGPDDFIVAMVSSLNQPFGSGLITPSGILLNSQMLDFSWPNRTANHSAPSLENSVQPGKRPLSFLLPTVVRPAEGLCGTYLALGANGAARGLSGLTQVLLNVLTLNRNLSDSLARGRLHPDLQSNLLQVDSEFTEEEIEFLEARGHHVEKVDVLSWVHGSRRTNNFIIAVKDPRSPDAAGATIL
# UniProt Q5VTE0, sequence (Q5VTE0 whole entry, looked up): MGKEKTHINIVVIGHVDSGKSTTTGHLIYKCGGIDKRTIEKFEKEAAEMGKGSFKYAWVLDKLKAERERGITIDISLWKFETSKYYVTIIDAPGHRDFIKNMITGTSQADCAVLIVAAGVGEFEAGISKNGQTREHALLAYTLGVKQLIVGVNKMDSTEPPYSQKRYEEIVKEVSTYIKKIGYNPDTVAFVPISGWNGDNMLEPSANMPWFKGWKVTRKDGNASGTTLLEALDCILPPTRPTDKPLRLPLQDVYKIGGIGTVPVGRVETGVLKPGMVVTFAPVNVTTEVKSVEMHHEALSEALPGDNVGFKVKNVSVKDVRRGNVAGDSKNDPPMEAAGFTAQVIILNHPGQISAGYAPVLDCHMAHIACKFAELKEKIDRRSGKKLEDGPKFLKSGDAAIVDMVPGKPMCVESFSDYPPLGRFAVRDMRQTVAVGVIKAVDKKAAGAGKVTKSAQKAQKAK
# UniProt P57678, sequence (P57678 whole entry, looked up): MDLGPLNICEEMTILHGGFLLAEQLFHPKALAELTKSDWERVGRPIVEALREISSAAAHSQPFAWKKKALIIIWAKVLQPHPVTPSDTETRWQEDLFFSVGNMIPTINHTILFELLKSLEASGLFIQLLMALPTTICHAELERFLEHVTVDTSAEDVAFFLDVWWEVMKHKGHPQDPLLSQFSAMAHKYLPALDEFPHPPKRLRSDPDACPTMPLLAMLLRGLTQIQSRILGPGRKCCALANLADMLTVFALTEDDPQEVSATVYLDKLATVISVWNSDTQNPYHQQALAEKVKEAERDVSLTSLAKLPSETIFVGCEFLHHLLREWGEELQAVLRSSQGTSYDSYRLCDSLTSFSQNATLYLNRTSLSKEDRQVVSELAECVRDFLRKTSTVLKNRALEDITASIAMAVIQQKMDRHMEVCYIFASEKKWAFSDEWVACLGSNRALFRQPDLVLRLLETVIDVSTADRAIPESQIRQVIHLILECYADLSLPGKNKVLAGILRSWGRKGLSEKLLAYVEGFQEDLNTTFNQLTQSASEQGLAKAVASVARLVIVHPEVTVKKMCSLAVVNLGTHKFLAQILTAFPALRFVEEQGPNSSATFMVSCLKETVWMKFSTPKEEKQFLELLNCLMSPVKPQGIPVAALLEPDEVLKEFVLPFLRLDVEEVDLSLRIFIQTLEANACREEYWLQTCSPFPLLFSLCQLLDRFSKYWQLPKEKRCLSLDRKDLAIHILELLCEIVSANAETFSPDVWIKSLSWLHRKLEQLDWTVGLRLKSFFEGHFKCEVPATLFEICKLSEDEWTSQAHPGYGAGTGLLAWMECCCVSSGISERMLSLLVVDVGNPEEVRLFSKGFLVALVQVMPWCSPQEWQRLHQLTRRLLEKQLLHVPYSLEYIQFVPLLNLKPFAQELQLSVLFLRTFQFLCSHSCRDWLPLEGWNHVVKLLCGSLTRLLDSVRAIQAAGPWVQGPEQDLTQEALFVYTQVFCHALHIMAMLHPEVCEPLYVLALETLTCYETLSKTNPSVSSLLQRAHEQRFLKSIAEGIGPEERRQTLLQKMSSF
# UniProt O75477, sequence (O75477 whole entry, looked up): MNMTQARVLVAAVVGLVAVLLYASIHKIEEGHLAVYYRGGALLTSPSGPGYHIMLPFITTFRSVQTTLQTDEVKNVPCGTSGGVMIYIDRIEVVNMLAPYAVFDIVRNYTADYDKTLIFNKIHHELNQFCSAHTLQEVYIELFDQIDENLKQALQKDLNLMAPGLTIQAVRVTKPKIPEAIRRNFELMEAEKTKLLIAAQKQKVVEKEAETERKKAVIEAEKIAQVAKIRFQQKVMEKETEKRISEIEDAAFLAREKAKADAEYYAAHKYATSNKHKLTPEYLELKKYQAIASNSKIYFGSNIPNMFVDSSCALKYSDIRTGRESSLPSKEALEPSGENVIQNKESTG
# UniProt O14893, sequence (O14893 whole entry, looked up): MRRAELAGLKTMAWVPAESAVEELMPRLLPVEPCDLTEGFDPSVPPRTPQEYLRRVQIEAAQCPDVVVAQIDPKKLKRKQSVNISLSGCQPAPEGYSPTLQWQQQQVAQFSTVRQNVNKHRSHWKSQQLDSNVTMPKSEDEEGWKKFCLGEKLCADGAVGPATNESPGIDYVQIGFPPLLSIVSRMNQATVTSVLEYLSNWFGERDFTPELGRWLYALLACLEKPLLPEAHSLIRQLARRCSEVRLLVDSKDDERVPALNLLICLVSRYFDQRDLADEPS
Target,log2 fold change (ibrutinib),log2 fold change [1],log2 fold change (ralimetinib),log2 fold change [2],log2 fold change [3],log2 fold change [4],log2 fold change [5],log2 fold change [6],log2 fold change [7],log2 fold change [8]
GEMIN4 (UniProt P57678),0.003,-0.028,0.056,0.001,0.051,0.007,-0.048,-0.005,0.059,0.011
EIF3I (UniProt Q13347),0.018,-0.019,0.035,0.046,0.032,0.003,0.013,0.009,0.056,0.022
EPB41 (UniProt P11171),0.01,0.026,0.009,0.012,-0.003,-0.001,0.018,-0.023,0.01,0.044
GCLM (UniProt P48507),0.006,-0.009,0.01,-0.047,-0.028,0.006,-0.007,0.024,-0.026,-0.006
ESRRA (UniProt P11474),-0.408 (active),0.045,0.043,-0.023,0,-0.007,-0.075,0.067,-0.009,0.089
FAM83D (UniProt Q9H4H8),0.028,0.031,0.041,-0.018,0.013,0.038,-0.098,-0.032,0.031,0.017
DST (UniProt Q03001),0.007,-0.031,-0.034,-0.098,0.021,-0.052,-0.054,0.049,0.063,-0.046
EHD2 (UniProt Q9NZN4),-0.004,0.035,0.054,-0.027,-0.005,0.066,0.063,0.019,0.059,0.017
EIF2AK1 (UniProt Q9BQI3),0.007,-0.151,0.028,0.034,-0.017,-0.001,-0.007,0.044,0.018,-0.072
G6PD isoform 2 (UniProt P11413),-0.006,0.001,0.023,0.012,0.018,-0.02,0.045,-0.002,0.024,0.003
GGT7 (UniProt Q9UJ14),0.019,0.004,-0.07,-0.106,-0.05,0.003,-0.066,-0.032,0.035,0.017
GIPC3 (UniProt Q8TF64),-0.021,-0.078,-0.019,-0.011,0.022,0.282,-0.019,0.185,-0.033,-0.13
EFCAB14 (UniProt O75071),0.026,0.015,0.055,-0.075,-0.045,0.077,0.02,0.011,0.016,0.012
EDARADD (UniProt Q8WWZ3),0.22,-0.019,-0.003,-0.071,-0.008,-0.007,0.062,0.041,0.017,-0.035
EXOC1 (UniProt Q9NV70),-0.043,0.012,0.04,-0.004,-0.023,-0.022,0.016,-0.026,0.032,-0.011
GDPD1 (UniProt Q8N9F7),0.039,-0.058,0.06,-0.137,0.047,-0.032,-0.001,0.055,0.024,-0.063
ESYT2 (UniProt H7BXI1),0.035,-0.022,0.003,-0.039,-0.04,0.046,0.05,0.015,-0.025,-0.044
GBF1 (UniProt Q92538),0.007,-0.001,0.051,-0.03,-0.011,-0.003,-0.011,-0.015,0.017,0.012
ETHE1 (UniProt O95571),-0.029,-0.01,0.03,-0.021,-0.092,0.087,0.022,0.011,0.046,-0.042
ERAL1 (UniProt O75616),0.052,-0.042,0.03,0.011,-0.007,0.047,0.03,0.014,0.045,0.018
ERLIN1 (UniProt O75477),0.005,0.034,-0.011,0.038,-0.007,0.044,0.005,-0.052,-0.008,0.012
GGA2 (UniProt Q9UJY4),-0.007,0,0.026,-0.01,-0.062,0.099,0.01,-0.024,0.031,-0.021
EEF1A1P5 (UniProt Q5VTE0),-0.01,-0.007,0.001,-0.014,0.032,0.008,0.019,-0.006,0.012,-0.011
EIF2B5 (UniProt Q13144),0,0.008,0.027,-0.018,0.008,-0.019,0.012,-0.031,0.008,0.02
EIF2B4 (UniProt Q9UI10),-0.01,0.05,-0.033,-0.062,0.013,0.009,-0.109,-0.044,0.005,-0.038
GBA2 (UniProt Q9HCG7),-0.071,-0.046,0.082,-0.097,0.042,-0.037,0.077,0.004,0.08,0.021
EEFSEC (UniProt P57772),0.031,-0.03,0.019,-0.013,-0.025,-0.011,0.005,0.011,0.039,0.006
FBXO38 (UniProt Q6PIJ6),-0.042,0.063,0.083,0.009,-0.078,-0.037,-0.073,-0.098,0.009,0.175
ERBIN isoform 8 (UniProt Q96RT1),0.029,-0.011,-0.003,0.01,-0.003,-0.037,0.012,-0.007,0.019,-0.01
GEMIN2 (UniProt O14893),-0.044,0.016,0,-0.11,0.033,-0.014,-0.025,-0.045,0.006,0.026
